# Data taken from the supplement of paper PMC6089552.
# The campaign covered roughly 3,200 compounds. About 300 (9.4%) showed activity. Shown is part of a subset that was picked to be rich in actives. Values without a mark were called inactive.
# Tested on: A673/TR/shEF
# Experiment: cell viability (LOESS-normalised, relative to median of negative controls) (log2 ratio); higher = more viable cells (less compound effect), active = hit call of the paper (over 3 MAD below the median)
# Conditions: treatment time: 72 h
# Method in brief: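 For three days, A673/TR/shEF Ewing sarcoma cells in 384-well plates (1,500 per well) were treated with library compounds at two or more concentrations or with DMSO controls, after doxycycline had been added or withheld 24 h beforehand to induce EWS-FLI1 shRNA knockdown. Viability was read by CellTiter-Glo luminescence on an Envision reader. The data were LOESS-corrected per plate, divided by the median of negative controls and log2-transformed.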
# [1] = 0.25 µM, library screen: screen1, EWS-FLI1 expression: high (no doxycycline)
# [2] = 0.25 µM, library screen: screen1, EWS-FLI1 expression: low (doxycycline-induced shRNA knockdown)
# [3] = 2.5 µM, library screen: screen1, EWS-FLI1 expression: high (no doxycycline)
# [4] = 2.5 µM, library screen: screen1, EWS-FLI1 expression: low (doxycycline-induced shRNA knockdown)
# [5] = 0.103 µM, library screen: screen3, EWS-FLI1 expression: high (no doxycycline)
# [6] = 0.103 µM, library screen: screen3, EWS-FLI1 expression: low (doxycycline-induced shRNA knockdown)
# [7] = 0.25 µM, library screen: screen2, EWS-FLI1 expression: high (no doxycycline)
# [8] = 0.25 µM, library screen: screen2, EWS-FLI1 expression: low (doxycycline-induced shRNA knockdown)
# [9] = 0.308 µM, library screen: screen3, EWS-FLI1 expression: high (no doxycycline)
# [10] = 0.308 µM, library screen: screen3, EWS-FLI1 expression: low (doxycycline-induced shRNA knockdown)
# [11] = 0.926 µM, library screen: screen3, EWS-FLI1 expression: high (no doxycycline)
# [12] = 0.926 µM, library screen: screen3, EWS-FLI1 expression: low (doxycycline-induced shRNA knockdown)
# [13] = 2.5 µM, library screen: screen2, EWS-FLI1 expression: high (no doxycycline)
# [14] = 2.5 µM, library screen: screen2, EWS-FLI1 expression: low (doxycycline-induced shRNA knockdown)
# [15] = 2.8 µM, library screen: screen3, EWS-FLI1 expression: high (no doxycycline)
# [16] = 2.8 µM, library screen: screen3, EWS-FLI1 expression: low (doxycycline-induced shRNA knockdown)
# [17] = 8.3 µM, library screen: screen3, EWS-FLI1 expression: high (no doxycycline)
# [18] = 8.3 µM, library screen: screen3, EWS-FLI1 expression: low (doxycycline-induced shRNA knockdown)
# [19] = 25 µM, library screen: screen3, EWS-FLI1 expression: high (no doxycycline)
# [20] = 25 µM, library screen: screen3, EWS-FLI1 expression: low (doxycycline-induced shRNA knockdown)
# [21] = 0.025 µM, library screen: screen2, EWS-FLI1 expression: high (no doxycycline)
# [22] = 0.025 µM, library screen: screen2, EWS-FLI1 expression: low (doxycycline-induced shRNA knockdown)
# [23] = 25 µM, library screen: screen2, EWS-FLI1 expression: high (no doxycycline)
# [24] = 25 µM, library screen: screen2, EWS-FLI1 expression: low (doxycycline-induced shRNA knockdown)
smiles,measurement,setting,value
COc1cc(CN2CCN(Cc3cccc(OC)c3OC)CC2)c([N+](=O)[O-])cc1OC,cell viability (log2),[1],0.00876
same,cell viability (log2),[2],0.0541
same,cell viability (log2),[3],0.119
same,cell viability (log2),[4],-0.0278
CC1(C)OC(=O)CC(O)[C@@]2(C)C1CC(=O)[C@]1(C)C2CCC2(C)C(c3ccoc3)OC(=O)[C@H]3O[C@]321 (some centres undefined),cell viability (log2),[1],0.0277
same,cell viability (log2),[2],0.0481
same,cell viability (log2),[3],0.0671
same,cell viability (log2),[4],0.0691
C[C@]12CCC3c4ccc(OC(=O)CCC(=O)O)cc4CCC3C1CCC2=O (some centres undefined),cell viability (log2),[1],0.126
same,cell viability (log2),[2],0.0832
same,cell viability (log2),[3],0.102
same,cell viability (log2),[4],0.0823
C=C/C(C)=C\C[C@@H]1[C@@]2(C)CCCC(C)(C)[C@@H]2CC[C@@]1(C)O,cell viability (log2),[1],0.0522
same,cell viability (log2),[2],0.0309
same,cell viability (log2),[3],0.126
same,cell viability (log2),[4],0.0611
C[C@]12CCC3c4ccc(OS(=O)(=O)O)cc4CCC3C1CC[C@H]2O (some centres undefined),cell viability (log2),[1],0.0646
same,cell viability (log2),[2],0.0512
same,cell viability (log2),[3],0.0988
same,cell viability (log2),[4],0.092
COc1cc2c(cc1O)CC[C@@H]1[C@@H]2CC[C@]2(C)[C@@H](O)CC[C@@H]12,cell viability (log2),[5],0.0202
same,cell viability (log2),[6],0.0975
same,cell viability (log2),[7],0.11
same,cell viability (log2),[8],0.04
same,cell viability (log2),[9],0.0934
same,cell viability (log2),[10],0.0693
same,cell viability (log2),[11],-0.0172
same,cell viability (log2),[12],0.0926
same,cell viability (log2),[13],0.0437
same,cell viability (log2),[14],0.0893
same,cell viability (log2),[15],0.045
same,cell viability (log2),[16],0.00908
same,cell viability (log2),[17],-0.104
same,cell viability (log2),[18],-0.0169
same,cell viability (log2),[19],-1.25 (active)
same,cell viability (log2),[20],-0.177 (active)
C[C@]12CC[C@@H]3c4ccc(O)cc4CC[C@H]3[C@@H]1CC[C@@H]2O,cell viability (log2),[5],0.029
same,cell viability (log2),[6],-0.00908
same,cell viability (log2),[1],0.122
same,cell viability (log2),[2],0.00576
same,cell viability (log2),[7],0.147
same,cell viability (log2),[8],0.0497
same,cell viability (log2),[9],0.101
same,cell viability (log2),[10],0.0915
same,cell viability (log2),[11],0.111
same,cell viability (log2),[12],0.0539
same,cell viability (log2),[3],0.0979
same,cell viability (log2),[4],0.0174
same,cell viability (log2),[13],0.0738
same,cell viability (log2),[14],0.0113
same,cell viability (log2),[15],0.127
same,cell viability (log2),[16],0.0786
same,cell viability (log2),[17],0.135
same,cell viability (log2),[18],0.0545
same,cell viability (log2),[19],0.166
same,cell viability (log2),[20],0.0719
COc1ccccc1CN1CCN(Cc2ccc(OC)c(OC)c2)CC1,cell viability (log2),[1],0.0157
same,cell viability (log2),[2],0.078
same,cell viability (log2),[3],0.0565
same,cell viability (log2),[4],0.0117
CC(C)(C)c1ccccc1OCC(O)CN1CCCCC1 (centres undefined),cell viability (log2),[1],0.09
same,cell viability (log2),[2],0.0909
same,cell viability (log2),[3],0.176
same,cell viability (log2),[4],0.0864
CC(=O)Oc1ccc(-c2coc3cc(OC(C)=O)ccc3c2=O)cc1,cell viability (log2),[1],0.152
same,cell viability (log2),[2],0.0716
same,cell viability (log2),[3],0.0709
same,cell viability (log2),[4],0.0455
CCOC(=O)C1(O)Oc2cc(OC)cc(OC)c2C(=O)C1c1ccccc1 (centres undefined),cell viability (log2),[1],0.122
same,cell viability (log2),[2],0.103
same,cell viability (log2),[3],0.112
same,cell viability (log2),[4],0.086
CCN(CC)CCCC(C)Nc1c2ccc(Cl)cc2nc2ccc(OC)cc12 (centres undefined),cell viability (log2),[21],0.148
same,cell viability (log2),[22],0.0788
same,cell viability (log2),[1],0.215
same,cell viability (log2),[2],0.197
same,cell viability (log2),[7],0.0911
same,cell viability (log2),[8],0.0849
same,cell viability (log2),[3],0.176
same,cell viability (log2),[4],0.252
same,cell viability (log2),[13],0.0338
same,cell viability (log2),[14],0.0518
same,cell viability (log2),[23],-4.23 (active)
same,cell viability (log2),[24],-2.71 (active)
CCN(CC)CCCC(C)Nc1ccnc2cc(Cl)ccc12 (centres undefined),cell viability (log2),[21],0.158
same,cell viability (log2),[22],0.0518
same,cell viability (log2),[1],0.0569
same,cell viability (log2),[2],0.0751
same,cell viability (log2),[7],0.0978
same,cell viability (log2),[8],0.0902
same,cell viability (log2),[3],0.0579
same,cell viability (log2),[4],0.079
same,cell viability (log2),[13],0.0873
same,cell viability (log2),[14],0.0425
same,cell viability (log2),[23],0.0565
same,cell viability (log2),[24],0.0987
CCN(CCO)CCCC(C)Nc1ccnc2cc(Cl)ccc12 (centres undefined),cell viability (log2),[1],0.00358
same,cell viability (log2),[2],0.138
same,cell viability (log2),[3],0.146
same,cell viability (log2),[4],0.0473
CC1(C)C(=O)CC[C@@]2(C)C1C[C@@H](O)[C@@]1(C)C3=CC(=O)O[C@@H](c4ccoc4)[C@]3(C)CCC21 (some centres undefined),cell viability (log2),[1],0.0874
same,cell viability (log2),[2],0.0583
same,cell viability (log2),[3],0.0284
same,cell viability (log2),[4],0.0454
COc1cc2c(cc1O)C(Cc1ccc(O)cc1)N(C)CC2 (centres undefined),cell viability (log2),[1],0.127
same,cell viability (log2),[2],0.111
same,cell viability (log2),[3],0.067
same,cell viability (log2),[4],0.114
O=C(O[C@@H]1Cc2c(O)cc(O)cc2O[C@@H]1c1cc(O)c(O)c(O)c1-c1c([C@H]2Oc3cc(O)cc(O)c3C[C@H]2O)cc(O)c(O)c1O)c1cc(O)c(O)c(O)c1,cell viability (log2),[1],0.0332
same,cell viability (log2),[2],0.0641
same,cell viability (log2),[3],0.0977
same,cell viability (log2),[4],-0.0327
COc1ncc(-c2ccc3nccc(-c4ccnnc4)c3c2)cc1NS(=O)(=O)c1ccc(F)cc1F,cell viability (log2),[5],-0.686 (active)
same,cell viability (log2),[6],-0.505 (active)
same,cell viability (log2),[9],-1.07 (active)
same,cell viability (log2),[10],-0.722 (active)
same,cell viability (log2),[11],-1.88 (active)
same,cell viability (log2),[12],-1.31 (active)
same,cell viability (log2),[15],-2.85 (active)
same,cell viability (log2),[16],-2.24 (active)
same,cell viability (log2),[17],-3.29 (active)
same,cell viability (log2),[18],-2.78 (active)
same,cell viability (log2),[19],-3.83 (active)
same,cell viability (log2),[20],-3.59 (active)
